Screening results from PubChem BioAssay.
ELG1 repair inh: qHTS screen for small molecules that inhibit ELG1-dependent DNA repair in human embryonic kidney (HEK293T) cells expressing luciferase-tagged ELG1. HEK293T ELG1-luciferase reporter, luminescence, 16 h; DNA damage induced by 5-fluorouridine. Potency, µM (top dose mostly 46.1 µM), inactives show at the top dose activity change, negative = inhibition, usual class: inhibitors. 330,000 compounds, 2.3% hits. AID 504467, 2011; note: % is set by controls: 0 for no effect and ±100 for the full control effect; nearly all actives have a fitted effect of over 55% in size
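Luminescence from the luciferase reporter, measured 30 min after ONE-Glo reagent at room temperature, was the read-out. Beforehand, 2,000 cells per well were exposed for 16 hr at 37 °C to 5-fluorouridine together with compound or vehicle.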
KB-V1 cytotox: qHTS assay for MDR1-selective chemotherapeutics: Primary screen using the drug-selected MDR subline cells KB-V1. 400,000 compounds, 3.4% hits. KB-V1 MDR cells viability, CellTiter-Glo, 72 h. Potency, µM (doses to about 46.1 µM), usual class: cytotoxic. AID 1347076, 2019; note: % is set by controls: 0 for no effect and ±100 for the full control effect; nearly all actives have a fitted effect of over 60% in size
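KB-V1, DMEM (no phenol red) + 10% FBS; cpd pin-transferred, titration series; 72 h, 37 degrees C; CellTiter-Glo, luminescence. Data normalized, curve-fit.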
MCF10A rerep: A quantitative high throughput screen for small molecules that induce DNA re-replication in MCF 10a normal breast cells; MCF 10A DNA re-replication, Hoechst nuclear intensity, 48 h; Potency, µM (top dose mostly 46.1 µM), without a hit: at the top dose activity, positive = re-replication, most hits filed as activators; 350,000 compounds, 2.9% hits; AID 624296, 2012; note: % of control where 0% means no effect; nearly all actives have a fitted effect of over 50% in size
KB-3-1 tox: qHTS assay for MDR1-selective chemotherapeutics: Primary screen using the parental adenocarcinoma cell KB-3-1 | KB-3-1 viability, CellTiter-Glo ATP luminescence, 72 h | Potency, µM (highest dose often 46.1 µM), actives largely listed as cytotoxic | 400,000 compounds, 1.4% hits | AID 1347075, 2019; note: % is set by controls: 0 for no effect and ±100 for the full control effect; nearly all actives have a fitted effect of over 60% in size
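KB-3-1 cells, DMEM (no phenol red) + 10% FBS; compound by pin transfer, 72 h, 37 °C. Readout: CellTiter-Glo luminescence after 10 min. Data normalized, curve-fitted.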
SW480 rereplic: A quantitative high throughput screen for small molecules that induce DNA re-replication in SW480 colon adenocarcinoma cells; Potency, µM (highest dose often 46.1 µM), for inactives: at the top dose re-replication activation, usual class: activators; 340,000 compounds, 1.8% hits; AID 624297, 2012; SW480 DNA re-replication, Hoechst DNA content imaging, 48 h; note: % of control where 0% means no effect; nearly all actives have a fitted effect of over 55% in size
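First, 250 cells per well were seeded. Next, compound or vehicle (23 nL) was pinned in, plates sat 48 hr at 37 C. Finally Hoechst was added for 40 min before fluorescence scanning.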
Numbers without * were called inactive; [ ] = dose if it differs, or a comment. Only some compounds are listed: those with a hit (about 8.2% of all), similar ones and a draw of the others. Calls come from the whole dose curve; as a rule, active = well fitted curve in the direction sought with a large enough effect; inconclusive = small, poorly fitted or top-dose-only effect, or another doubt; inactive = no such curve, though single readings can be large; an effect the other way counts as inactive or inconclusive. Potency is the fitted concentration of half-maximal effect.

What do the screens show for `Cc1cccc(-c2cc(C(=O)Nc3sc(C)c(C)c3C(N)=O)c3ccccc3n2)c1`?
ELG1 repair inh: -13.3%; KB-V1 cytotox: inconclusive; MCF10A rerep: -0.3%; KB-3-1 tox: inactive; SW480 rereplic: -49.2%

What do the screens show for `O=C1C=C(c2n[nH]nc2-c2ccccc2)C[C@@H](c2ccc(F)cc2)C1`?
KB-V1 cytotox: inactive; KB-3-1 tox: inactive

What do the screens show for `COc1ccc(S(=O)(=O)N(C)C[C@@H]2Oc3c(NS(C)(=O)=O)cccc3C(=O)N([C@@H](C)CO)C[C@H]2C)cc1`?
ELG1 repair inh: inconclusive; KB-V1 cytotox: inactive; MCF10A rerep: inconclusive; KB-3-1 tox: inactive; SW480 rereplic: 2.1%

Results for COc1ccc([C@H]2C[C@@H](n3cc(COC(=O)c4ccccc4)nn3)[C@H](O)CN2Cc2cccs2)cc1 ?
KB-V1 cytotox: inconclusive; KB-3-1 tox: inactive

What do the screens show for `COc1ccc(C2CCCCCN2C(=O)C2CCN(S(=O)(=O)c3ccc(C)cc3)CC2)cc1` (stereo unspecified)?
KB-V1 cytotox: inactive; KB-3-1 tox: inactive

What do the screens show for `O=C(O)c1ccc(/C=N/NC(=O)c2cc3c(ccc4ccccc43)o2)cc1`?
ELG1 repair inh: -5.4%; KB-V1 cytotox: inactive; MCF10A rerep: 1.8%; KB-3-1 tox: inactive; SW480 rereplic: 2.2%

Results for N#Cc1ccc(CN2CCN(C(=O)Cn3nc(C(N)=O)c4ccccc4c3=O)CC2)cc1 ?
ELG1 repair inh: -8.4%; KB-V1 cytotox: inactive; MCF10A rerep: 4.0%; KB-3-1 tox: inactive; SW480 rereplic: 20.6µM*

What do the screens show for `Cn1c(SCC(=O)Nc2ccc(C(=O)O)cc2)nc2scc(-c3ccccc3Cl)c2c1=O`?
ELG1 repair inh: -3.2%; KB-V1 cytotox: inactive; MCF10A rerep: -33.2%; KB-3-1 tox: inactive; SW480 rereplic: inconclusive

Results for Nc1ccc2c(c1)C(=O)N(c1ccc3ccccc3c1)C2=O ?
KB-V1 cytotox: inactive; KB-3-1 tox: inactive

How did Cc1ccccc1NC(=O)c1sc(NC(=O)COc2ccccc2)c(C#N)c1C do in these assays?
ELG1 repair inh: 23.1µM*; KB-V1 cytotox: inconclusive; MCF10A rerep: -3.3%; KB-3-1 tox: inactive

How did COc1cccc(CNc2nc3cc(-c4ccc(OC)c(OC)c4)sc3c(=O)n2C)c1 do in these assays?
KB-V1 cytotox: inactive; KB-3-1 tox: inactive

How did COc1ccc(C(=O)NCC(c2ccccc2)c2ccccc2)cc1S(=O)(=O)N1CCOCC1 do in these assays?
KB-V1 cytotox: 8.2µM*; MCF10A rerep: -0.5%; KB-3-1 tox: inactive; SW480 rereplic: -5.4%

How did Cc1ccc(-c2cc(C(F)(F)F)c(C#N)c(SCCC#N)n2)o1 do in these assays?
ELG1 repair inh: 8.7%; KB-V1 cytotox: inactive; MCF10A rerep: inconclusive; KB-3-1 tox: inactive; SW480 rereplic: 9.2µM*

How did COc1ccc(N2CCN(CC(O)COC(c3ccc(F)cc3)c3ccc(F)cc3)CC2)cc1 (stereo unspecified) do in these assays?
ELG1 repair inh: inconclusive; KB-V1 cytotox: inactive; MCF10A rerep: 12.5%; KB-3-1 tox: inactive; SW480 rereplic: inconclusive

What do the screens show for `Cc1cc(C)nc(SCc2nnc(SCC(=O)Nc3nc(-c4ccccc4)cs3)n2-c2ccccc2)n1`?
ELG1 repair inh: -24.2%; KB-V1 cytotox: inactive; MCF10A rerep: 11.5%; KB-3-1 tox: inactive; SW480 rereplic: -1.2%

What do the screens show for `COc1ccc(CNC(=O)CCC(=O)N2CCN(S(=O)(=O)c3cc([N+](=O)[O-])ccc3C)CC2)cc1`?
ELG1 repair inh: 2.5%; KB-V1 cytotox: inactive; MCF10A rerep: 1.7%; KB-3-1 tox: inactive; SW480 rereplic: 2.9%

Results for COc1ccc(C2C(O)C(c3c[nH]c4ccccc34)=NN2C(=O)CCl)cc1 (stereo unspecified) ?
ELG1 repair inh: 8.2µM*; KB-V1 cytotox: 14.6µM*; MCF10A rerep: 4.61µM*; KB-3-1 tox: inconclusive; SW480 rereplic: 1.3µM*

How did O=C(c1ccccc1Br)N1CCn2c1nc1ccccc12 do in these assays?
ELG1 repair inh: 11.1%; KB-V1 cytotox: inactive; MCF10A rerep: 3.66µM*; KB-3-1 tox: inactive; SW480 rereplic: -15.1%

How did COc1ccc(OC)c(/C=N/NC(=O)CSc2cc(C)nc3c(OC)cccc23)c1 do in these assays?
ELG1 repair inh: inconclusive; KB-V1 cytotox: inconclusive; MCF10A rerep: 17.3%; KB-3-1 tox: inactive; SW480 rereplic: 20.6%

How did Cc1cccc(N2CCN(C(=O)C3CCC(CNS(=O)(=O)c4ccc(Br)s4)CC3)CC2)c1C (stereo unspecified) do in these assays?
KB-V1 cytotox: inactive; KB-3-1 tox: inactive

Results for COc1cc(C)c(S(=O)(=O)N2CCOCC2)cc1C ?
ELG1 repair inh: 7.8%; KB-V1 cytotox: inactive; MCF10A rerep: 3.26µM*; KB-3-1 tox: inactive; SW480 rereplic: 8.2µM*

What do the screens show for `O=C(Cc1n[nH]c(=O)c2ccccc12)N/N=C/c1cc2c(cc1Cl)OCO2`?
ELG1 repair inh: -0.9%; KB-V1 cytotox: inactive; MCF10A rerep: 18.4µM*; KB-3-1 tox: inactive; SW480 rereplic: inconclusive

How did COC(=O)c1ccc(C)c(NS(=O)(=O)c2ccc(OC)cc2)c1 do in these assays?
ELG1 repair inh: inconclusive; KB-V1 cytotox: 1.03µM*; MCF10A rerep: inconclusive; KB-3-1 tox: 0.731µM*; SW480 rereplic: 0.259µM*

Results for COc1ccc(NC(=S)NNC(=S)Nc2cccc(C(F)(F)F)c2)cc1 ?
ELG1 repair inh: 14.3%; KB-V1 cytotox: inactive; MCF10A rerep: 14.6µM*; KB-3-1 tox: inactive; SW480 rereplic: -35.5%

What do the screens show for `COc1ccc(-n2cnnc2SCc2cnc(-c3ccccc3)s2)cc1`?
ELG1 repair inh: -2.9%; KB-V1 cytotox: 16.4µM*; MCF10A rerep: -0.5%; KB-3-1 tox: inactive; SW480 rereplic: 9.7%

Results for Cc1cccc(NC(=O)N2CC=C(c3c[nH]c4ccccc34)CC2)c1C ?
KB-V1 cytotox: inactive; KB-3-1 tox: inactive

Results for Cc1cccc(/C=C\c2nc3ccccc3c(=O)[nH]2)c1 ?
ELG1 repair inh: inconclusive; KB-V1 cytotox: inconclusive; MCF10A rerep: 5.8µM*; KB-3-1 tox: 14.6µM*; SW480 rereplic: 20.6µM*

Results for COc1cc(C#Cc2c(-c3cncn3C)n(C)c3ccc(-c4ccc(OC)nc4)cc23)cc(OC)c1 ?
ELG1 repair inh: 7.3µM*; KB-V1 cytotox: inconclusive; MCF10A rerep: inconclusive; KB-3-1 tox: inconclusive; SW480 rereplic: 26.3%

Results for COc1ccc(-c2cc3nc(C)n(N)c(=O)c3s2)cc1 ?
ELG1 repair inh: inconclusive; KB-V1 cytotox: 4.61µM*; MCF10A rerep: 8.7%; KB-3-1 tox: inconclusive; SW480 rereplic: -9.6%
